From the supplement of paper PMC6992640 come the findings set out here.

The experiment has as its system HCI01 (cells of a triple-negative basal-like breast cancer xenograft). Put plainly: cell viability of combination (% of vehicle); higher = less cytotoxic. Conditions: 1 µM; 72 h; partner dose: 10 nM. As for the experimental part: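 PDX cells were treated for 72 h with each drug at 1 µM plus carfilzomib (10 nM; 100 nM for WHIM2). Luciferase viability is expressed as percent of vehicle.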
`Cl.Clc1ccccc1CN1CCc2sccc2C1` [Ticlopidine HCl] + CC(C)C[C@H](NC(=O)[C@H](CCc1ccccc1)NC(=O)CN1CCOCC1)C(=O)N[C@@H](Cc1ccccc1)C(=O)N[C@@H](CC(C)C)C(=O)[C@@]1(C)CO1 [Carfilzomib]: the “cell viability of combination” value came out at 78.4.
To `CSc1ccc2c(c1)N(CCC1CCCCN1C)c1ccccc1S2.Cl` (stereo not given) [Thioridazine HCl] + CC(C)C[C@H](NC(=O)[C@H](CCc1ccccc1)NC(=O)CN1CCOCC1)C(=O)N[C@@H](Cc1ccccc1)C(=O)N[C@@H](CC(C)C)C(=O)[C@@]1(C)CO1 [Carfilzomib] belongs 77.7; to `Cl.OC(CNCC(O)C1CCc2cc(F)ccc2O1)C1CCc2cc(F)ccc2O1` (stereo not given) [Nebivolol] + CC(C)C[C@H](NC(=O)[C@H](CCc1ccccc1)NC(=O)CN1CCOCC1)C(=O)N[C@@H](Cc1ccccc1)C(=O)N[C@@H](CC(C)C)C(=O)[C@@]1(C)CO1 [Carfilzomib], 72.5; to `Oc1c(Cl)cc(Cl)c2cccnc12` [Chloroxine] + CC(C)C[C@H](NC(=O)[C@H](CCc1ccccc1)NC(=O)CN1CCOCC1)C(=O)N[C@@H](Cc1ccccc1)C(=O)N[C@@H](CC(C)C)C(=O)[C@@]1(C)CO1 [Carfilzomib], 79.4.
With `COc1cccc2c1C(=O)c1c(O)c3c(c(O)c1C2=O)C[C@@](O)(C(C)=O)C[C@@H]3O[C@H]1C[C@H](N)[C@H](O)[C@H](C)O1.Cl` [Daunorubicin HCl] + CC(C)C[C@H](NC(=O)[C@H](CCc1ccccc1)NC(=O)CN1CCOCC1)C(=O)N[C@@H](Cc1ccccc1)C(=O)N[C@@H](CC(C)C)C(=O)[C@@]1(C)CO1 [Carfilzomib], the “cell viability of combination” value was determined as 79.9.
Regarding `CC[C@@]1(O)C(=O)OCc2c1cc1n(c2=O)Cc2cc3c(CN(C)C)c(O)ccc3nc2-1` [Topotecan] + CC(C)C[C@H](NC(=O)[C@H](CCc1ccccc1)NC(=O)CN1CCOCC1)C(=O)N[C@@H](Cc1ccccc1)C(=O)N[C@@H](CC(C)C)C(=O)[C@@]1(C)CO1 [Carfilzomib], the “cell viability of combination” value turned out to be 56.9.
To `CCc1cnn2c(NCc3ccc[n+]([O-])c3)cc(N3CCCCC3CCO)nc12` (stereo not given) + CC(C)C[C@H](NC(=O)[C@H](CCc1ccccc1)NC(=O)CN1CCOCC1)C(=O)N[C@@H](Cc1ccccc1)C(=O)N[C@@H](CC(C)C)C(=O)[C@@]1(C)CO1 [Carfilzomib] belongs 33.6.
Take `CCOc1nc2cccc(C(=O)OC(C)OC(=O)OC3CCCCC3)c2n1Cc1ccc(-c2ccccc2-c2nn[nH]n2)cc1` (stereo not given) [Candesartan Cilexetil] + CC(C)C[C@H](NC(=O)[C@H](CCc1ccccc1)NC(=O)CN1CCOCC1)C(=O)N[C@@H](Cc1ccccc1)C(=O)N[C@@H](CC(C)C)C(=O)[C@@]1(C)CO1 [Carfilzomib]: the “cell viability of combination” value was determined as 77.5.
As for `COc1ccc2cc1Oc1ccc(cc1)CC1c3c(cc4c(c3Oc3cc5c(cc3OC)CCN(C)C5C2)OCO4)CCN1C` (stereo not given) [Cepharanthine] + CC(C)C[C@H](NC(=O)[C@H](CCc1ccccc1)NC(=O)CN1CCOCC1)C(=O)N[C@@H](Cc1ccccc1)C(=O)N[C@@H](CC(C)C)C(=O)[C@@]1(C)CO1 [Carfilzomib], the figure is 76.2; as for `CCOc1cc2ncc(C#N)c(Nc3ccc(OCc4ccccn4)c(Cl)c3)c2cc1NC(=O)C=CCN(C)C` [Neratinib (HKI-272)] + CC(C)C[C@H](NC(=O)[C@H](CCc1ccccc1)NC(=O)CN1CCOCC1)C(=O)N[C@@H](Cc1ccccc1)C(=O)N[C@@H](CC(C)C)C(=O)[C@@]1(C)CO1 [Carfilzomib], 87.8; as for `CCC(NC(=O)C(C)NC)C(=O)N1CC(O)CC1Cc1c(-c2[nH]c3cc(F)ccc3c2CC2CC(O)CN2C(=O)C(CC)NC(=O)C(C)NC)[nH]c2cc(F)ccc12` (stereo not given) + CC(C)C[C@H](NC(=O)[C@H](CCc1ccccc1)NC(=O)CN1CCOCC1)C(=O)N[C@@H](Cc1ccccc1)C(=O)N[C@@H](CC(C)C)C(=O)[C@@]1(C)CO1 [Carfilzomib], 61.9.
As for `CC1(C)CCC(c2ccc(Cl)cc2)=C(CN2CCN(c3ccc(C(=O)NS(=O)(=O)c4ccc(NC(CCN5CCOCC5)CSc5ccccc5)c(S(=O)(=O)C(F)(F)F)c4)cc3)CC2)C1` (stereo not given) [ABT-263 (Navitoclax)] + CC(C)C[C@H](NC(=O)[C@H](CCc1ccccc1)NC(=O)CN1CCOCC1)C(=O)N[C@@H](Cc1ccccc1)C(=O)N[C@@H](CC(C)C)C(=O)[C@@]1(C)CO1 [Carfilzomib], the figure is 47.
As to `O=C(O)CO.[NH2-].[NH2-].[Pt+2]` [Nedaplatin] + CC(C)C[C@H](NC(=O)[C@H](CCc1ccccc1)NC(=O)CN1CCOCC1)C(=O)N[C@@H](Cc1ccccc1)C(=O)N[C@@H](CC(C)C)C(=O)[C@@]1(C)CO1 [Carfilzomib], the “cell viability of combination” value worked out at 71.6.
`CC(C)COc1ccc(CNC(=O)N(Cc2ccc(F)cc2)C2CCN(C)CC2)cc1` [Pimavanserin] + CC(C)C[C@H](NC(=O)[C@H](CCc1ccccc1)NC(=O)CN1CCOCC1)C(=O)N[C@@H](Cc1ccccc1)C(=O)N[C@@H](CC(C)C)C(=O)[C@@]1(C)CO1 [Carfilzomib]: the “cell viability of combination” value came to 76.1.
To `COc1cc(Nc2ncc(F)c(Nc3ccc4c(n3)N(COP(=O)(O)O)C(=O)C(C)(C)O4)n2)cc(OC)c1OC` [Fostamatinib (R788)] + CC(C)C[C@H](NC(=O)[C@H](CCc1ccccc1)NC(=O)CN1CCOCC1)C(=O)N[C@@H](Cc1ccccc1)C(=O)N[C@@H](CC(C)C)C(=O)[C@@]1(C)CO1 [Carfilzomib] belongs 119.
As for `CN(C)CC=CC(=O)Nc1cc2c(Nc3ccc(F)c(Cl)c3)ncnc2cc1OC1CCOC1.O=C(O)C=CC(=O)O.O=C(O)C=CC(=O)O` (stereo not given) [Afatinib dimaleate] + CC(C)C[C@H](NC(=O)[C@H](CCc1ccccc1)NC(=O)CN1CCOCC1)C(=O)N[C@@H](Cc1ccccc1)C(=O)N[C@@H](CC(C)C)C(=O)[C@@]1(C)CO1 [Carfilzomib], the figure is 86.1; as for `Cl.Nc1ccn(C2OC(CO)C(O)C2O)c(=O)n1` (stereo not given) [Cytarabine hydrochloride] + CC(C)C[C@H](NC(=O)[C@H](CCc1ccccc1)NC(=O)CN1CCOCC1)C(=O)N[C@@H](Cc1ccccc1)C(=O)N[C@@H](CC(C)C)C(=O)[C@@]1(C)CO1 [Carfilzomib], 65.5.
In the case of `CC(C)(C)Cn1c(N)nc2ccc(-c3[nH]c(C(C)(C)C)nc3-c3ccc(F)cc3)nc21.CS(=O)(=O)O.CS(=O)(=O)O` + CC(C)C[C@H](NC(=O)[C@H](CCc1ccccc1)NC(=O)CN1CCOCC1)C(=O)N[C@@H](Cc1ccccc1)C(=O)N[C@@H](CC(C)C)C(=O)[C@@]1(C)CO1 [Carfilzomib], the “cell viability of combination” value turned out to be 61.9.
As for `CC1=CC(=O)c2ccccc2C1=O` [Menadione] + CC(C)C[C@H](NC(=O)[C@H](CCc1ccccc1)NC(=O)CN1CCOCC1)C(=O)N[C@@H](Cc1ccccc1)C(=O)N[C@@H](CC(C)C)C(=O)[C@@]1(C)CO1 [Carfilzomib], the figure is 78.2.
As for `CN(C(=O)CN(CCO)CC(=O)N(C)C(C)(C)Cc1ccccc1)C(C)(C)Cc1ccccc1` [Oxethazaine] + CC(C)C[C@H](NC(=O)[C@H](CCc1ccccc1)NC(=O)CN1CCOCC1)C(=O)N[C@@H](Cc1ccccc1)C(=O)N[C@@H](CC(C)C)C(=O)[C@@]1(C)CO1 [Carfilzomib], the figure is 70.7.
To `Clc1ccc(C(Cn2ccnc2)OCc2ccsc2Cl)c(Cl)c1` (stereo not given) [Tioconazole] + CC(C)C[C@H](NC(=O)[C@H](CCc1ccccc1)NC(=O)CN1CCOCC1)C(=O)N[C@@H](Cc1ccccc1)C(=O)N[C@@H](CC(C)C)C(=O)[C@@]1(C)CO1 [Carfilzomib] belongs 88.4; to `CNC(=O)c1cc(Oc2ccc(NC(=O)Nc3ccc(Cl)c(C(F)(F)F)c3)cc2)ccn1` [Sorafenib] + CC(C)C[C@H](NC(=O)[C@H](CCc1ccccc1)NC(=O)CN1CCOCC1)C(=O)N[C@@H](Cc1ccccc1)C(=O)N[C@@H](CC(C)C)C(=O)[C@@]1(C)CO1 [Carfilzomib], 69; to `Cl.Cl.O=C1c2c(O)ccc(O)c2C(=O)c2c(NCCNCCO)ccc(NCCNCCO)c21` [Mitoxantrone HCl] + CC(C)C[C@H](NC(=O)[C@H](CCc1ccccc1)NC(=O)CN1CCOCC1)C(=O)N[C@@H](Cc1ccccc1)C(=O)N[C@@H](CC(C)C)C(=O)[C@@]1(C)CO1 [Carfilzomib], 74.1.
Turning to `CO[C@H]1/C=C/O[C@@]2(C)Oc3c(C)c(O)c4c(O)c(c(/C=N/N5CCN(C6CCCC6)CC5)c(O)c4c3C2=O)NC(=O)/C(C)=C\C=C\[C@H](C)[C@H](O)[C@@H](C)[C@@H](O)[C@@H](C)[C@H](OC(C)=O)[C@@H]1C` [Rifapentine] + CC(C)C[C@H](NC(=O)[C@H](CCc1ccccc1)NC(=O)CN1CCOCC1)C(=O)N[C@@H](Cc1ccccc1)C(=O)N[C@@H](CC(C)C)C(=O)[C@@]1(C)CO1 [Carfilzomib], the “cell viability of combination” value worked out at 78.8.
As for `COC(=O)c1ccc2c(c1)NC(=O)C2=C(Nc1ccc(N(C)C(=O)CN2CCN(C)CC2)cc1)c1ccccc1` [Nintedanib (BIBF 1120)] + CC(C)C[C@H](NC(=O)[C@H](CCc1ccccc1)NC(=O)CN1CCOCC1)C(=O)N[C@@H](Cc1ccccc1)C(=O)N[C@@H](CC(C)C)C(=O)[C@@]1(C)CO1 [Carfilzomib], the “cell viability of combination” value turned out to be 76.4.
